The target in the first experiment is S100P. Briefly: pooled miR-30 sensor sort-seq; sequence = guide strand. The settings on record: shRNA.
As to TTGAGCAATTTATCCACGGCAT, the sensor-assay potency score (higher = more potent) is -0.537.

Take TCCATTGGCGTCCAGGTCCTTG: the sensor-assay potency score (higher = more potent) was -1.46.

In the case of TACTTGTGACAGGCAGACGTGA, the sensor-assay potency score (higher = more potent) is -0.639.

With TTGGTCAGGGTCTGCGTGCTGC, the sensor-assay potency score (higher = more potent) is -0.458.

Sequence AAGACGTCTATGATCATGCCCA returned a sensor-assay potency score (higher = more potent) of 0.0811.

In a further experiment the target is SACS. The experiment is described as above. The following applies: shRNA.
On to TTTCACAATAACATGTCTCATG, for which the sensor-assay potency score (higher = more potent) was -0.427.

The sequence ATAACTTTGCAACTCGTCCTTC showed a sensor-assay potency score (higher = more potent) of 0.248.

TTCATAAACAAGTCTTTGCGGG: the sensor-assay potency score (higher = more potent) was -0.207.

For the sequence TTTCTGACAGCTGAACTCCTAC, the sensor-assay potency score (higher = more potent) is -0.234.

Take TAAAATATCATCTTTTGCCATA: the sensor-assay potency score (higher = more potent) is -0.814.

TTTTCTGTGACAACTCATCTGA yielded a sensor-assay potency score (higher = more potent) of 0.17.

As for TTTCCAACCATCTTCTACCATC, the sensor-assay potency score (higher = more potent) was -0.995.

TTTGAGAGTAAGTCTGTCCGGC came in with a sensor-assay potency score (higher = more potent) of 0.448.

TTGACTTTACCAATCTACCATC: the sensor-assay potency score (higher = more potent) was -1.12.

The sequence TAGAGTATCAACAACAATGTCA registered a sensor-assay potency score (higher = more potent) of 0.305.

Consider TTTTAGATTAGTCTGCTGCAGA, for which the sensor-assay potency score (higher = more potent) was -0.586.

Values taken from the OligoGym collection.
Further: reference of the scale not given here.
